# Bioassay records deposited in PubChem by several laboratories.
# Hits are enriched below; roughly 0.7% of the tested compounds scored in any of these assays.
# FadD28 binding = inhibitors of FadD28 bisubstrate probe binding, primary screen, biochemical, fluorescence polarization, single point. 0.22% of 360,000 active. Mycobacterium tuberculosis FadD28 fatty-acid-AMP ligase. inhibition, % at 12.5 µM; in the data active = inhibition above about 8.5%, passing the limit was not always enough
# VHR inh abs = VHR1 phosphatase inhibitors, primary screen, biochemical, absorbance, uHTS. Dual specificity protein phosphatase 3 (Homo sapiens), P51452. recombinant VHR phosphatase, pNPP absorbance. inhibition, % at 13.3 µM. 0.52% of 290,000 active. AID 1654, 2009; in the data active = inhibition above about 50%
# Target sequence (P51452 whole entry, looked up): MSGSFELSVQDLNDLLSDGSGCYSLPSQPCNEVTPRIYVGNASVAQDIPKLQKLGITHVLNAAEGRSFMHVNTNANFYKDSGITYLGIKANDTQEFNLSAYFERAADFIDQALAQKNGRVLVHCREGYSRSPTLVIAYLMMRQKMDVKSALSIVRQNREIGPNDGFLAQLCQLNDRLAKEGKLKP
# Mtb hypoxia inh = PubChem AID 1159583. M. tuberculosis hypoxia-regulated fluorescent reporter, fluorescence. fluorescence inhibition, % (test concentration not listed). 0.1% of 300,000 active; in the data active = fluorescence inhibition mostly above about 23%, no sharp cut-off; inactive = mostly below about 17%
# BioA inh = M. tuberculosis BioA enzyme inhibitors, primary screen, biochemical, plate reader, single point, HTS; AID 602481, 2012; inhibition, % at 9.99 µM; purified M. tuberculosis BioA enzyme; 0.096% of 360,000 active; 7,8-diaminopelargonic acid synthase BioA (Mycobacterium tuberculosis); in the data active = inhibition above about 40%
# SARS 3CLpro inh = SARS-CoV 3CLpro protease inhibitors, primary screen, biochemical, quenched FRET; Replicase polyprotein 1ab (Severe acute respiratory syndrome coronavirus), P0C6X7; 0.14% of 290,000 active; recombinant SARS-CoV 3CLpro, quenched FRET peptide cleavage; inhibition, % at 6 µM; AID 1706, 2009; in the data active = inhibition above about 12%
# * hit, by the source's call; / = no result given.
SMILES,FadD28 binding,VHR inh abs,Mtb hypoxia inh,BioA inh,SARS 3CLpro inh
Cc1ccc(S(=O)(=O)Oc2cccc(/C=N/Nc3ccc(C(=O)O)cc3)c2)cc1,30*,18,/,17,4
Cc1nn(-c2ccccc2)c(Cl)c1C=NNc1ccc(S(=O)(=O)Nc2ccccc2C(=O)O)cc1[N+](=O)[O-],/,/,7,/,/
O=C(NC(Cc1ccccc1)C(=O)O)OCC1c2ccccc2-c2ccccc21 (centres undefined),0,53*,4,0,2
COc1ccc(S(=O)(=O)N2CCC(C(=O)NCCC(=O)Nc3ccc(Cl)cc3)CC2)cc1,-2,57*,1,-1,-6
CC(C)c1ccc(NC(=O)CCNC(=O)N2CC(=O)Nc3ccccc32)cc1,1,51*,-2,-1,-1
O=C1C2CCC3C(=NOCC(O)COCc4ccco4)CC(O)C(O)C3C2C(=O)N1c1ccc(F)cc1F (centres undefined),/,/,0,/,/
COc1cc(/C=C2/C(=O)NN(c3cccc(Cl)c3)C2=O)cc(OC)c1O,11*,-8,/,2,-4
O=S(=O)(NCCc1cn2ccccc2n1)c1ccc(-c2ccccc2)cc1,-8,57*,-8,-2,4
C[C@@]12C(=O)N(c3ccc(F)cc3)C(=O)N1C1c3ccccc3OCC1C2c1ccccc1 (some centres undefined),/,/,10,/,/
O=[N+]([O-])c1ccc(C(O)CN2CCN(c3ccccc3)CC2)cc1 (centres undefined),1,20,5,7,0
CCC(NC(=O)c1c(C)c(-c2ccccc2)nc2ccccc12)c1ccccc1 (centres undefined),/,/,-2,/,/
CCOC(=O)C1=C[C@@H](C)N(S(=O)(=O)c2ccc(C)cc2)[C@H]1c1ccccc1,-3,/,/,-1,/
CCN1C(=O)C2C(c3ccc(C)cc3)N3C(=O)N(c4cccc(Br)c4)C(=O)[C@@]3(CC)C2C1=O (some centres undefined),/,/,-6,/,/
CCOC1OC(C(=O)N2CCN(Cc3ccc4c(c3)OCO4)CC2)=CC(c2csc3ccccc23)C1CCCO (centres undefined),/,/,3,/,/
COc1ccc(CN2CC(=O)N3C4c5ccccc5OCC4C(c4ccccc4)[C@]3(C)C2=O)cc1 (some centres undefined),/,/,-6,/,/
CCCOc1cccc(C(=O)NN=Cc2ccoc2)c1,/,/,-4,/,/
CC1CN(C(C)CO)C(=O)c2cccc(NS(=O)(=O)c3cccs3)c2OC1CN(C)Cc1ccc(C(F)(F)F)cc1 (centres undefined),/,/,12,/,/
Cc1cccc(NC(=O)C(=O)NNC(=O)c2ccc(C(C)(C)C)cc2)c1,-1,52*,/,-5,1
CCc1ccccc1NC(=O)c1ccc2nc(N3CCOCC3)sc2c1,-2,10,-2,-1,-2
CCC(CC)NC(=O)COC(=O)CCC(=O)c1cccs1,0,52*,-4,/,-1
COc1ccc(CC(=O)Nc2ccc(C(=O)O)cc2NC(=O)Cc2ccc(OC)cc2)cc1,0,57*,13,/,0
CN1CCC(=O)N([C@H](CC#N)c2ccccc2)CC1,-1,52*,/,-1,-2
COc1ccc(OCC(O)Cn2c(N3CCCCC3)nc3c2c(=O)[nH]c(=O)n3C)cc1 (centres undefined),-2,17,10,-1,-1
O=C(Nc1nnc(-c2ccc3c(c2)CCCC3)o1)C1COc2ccccc2O1 (centres undefined),0,50*,-6,2,11
O=c1cc(Nc2ccc3c(c2)OCCO3)[nH]c(=O)n1C1CCCCC1,15*,5,-5,-1,1
SMILES,FadD28 binding,VHR inh abs,Mtb hypoxia inh,BioA inh,SARS 3CLpro inh
COc1ccccc1-c1coc2c(CN3CCC(C)CC3)c(O)ccc2c1=O,-2,57*,/,1,1
O=C1C(=Cc2ccco2)Oc2c1ccc(O)c2CN1CCCCC1,/,/,5,/,/
COCc1nnc(NS(=O)(=O)c2ccc(OC)cc2)s1,0,/,5,-1,/
O=C(CSc1n[nH]c(-c2ccccc2O)n1)N1CCCc2ccccc21,-4,52*,6,/,1
NCCCn1c(C(=O)c2cc(Cl)c(N)c(Cl)c2)c2ccccc2[n+]1[O-],-3,/,8,27,/
N=C1c2ccccc2CN1NC(=O)CC12CC3CC(CC(C3)C1)C2,22*,-2,15,/,3
Cn1c(SCC(=O)Nc2ccc(NC(=O)c3ccccc3)cc2)nnc1-c1ccncc1,-3,52*,-12,-1,-1
O=C(c1cc(COc2ccc3ncccc3c2)on1)N1CCC[C@H]1CO,-2,53*,13,0,-5
